A selection: hits, their analogues and other compounds. The true share with any hit is near 12%.
HP1b chromo inh = HP1-beta chromodomain-methylated histone interaction inhibition; AlphaScreen HP1-beta / biotin-H3K9me3 peptide binding; Potency, µM (highest dose often 114 µM), for the others: at the top dose activity change, negative = inhibition, hits mostly inhibitors; actives 0.56% (n = 390,000); P83916; AID 540317; further: nearly all actives have a fitted effect of over 70% in size
Target sequence (P83916 whole entry, looked up): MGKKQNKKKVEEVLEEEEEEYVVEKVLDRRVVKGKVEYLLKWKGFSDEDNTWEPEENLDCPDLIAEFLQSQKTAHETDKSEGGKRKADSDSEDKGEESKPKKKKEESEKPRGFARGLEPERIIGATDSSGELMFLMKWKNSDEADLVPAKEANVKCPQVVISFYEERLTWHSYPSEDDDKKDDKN
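AlphaScreen: HP1-beta (50 nM) preformed 30 min with biotin-H3(1-18)K9me3 peptide (50 nM) in PBS pH 7.4, 0.01% Tween-20. Compound added for 30 min at RT, then streptavidin donor/nickel chelate acceptor beads (10 ug/mL) for 30 min.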
Sfp inh = blocks B. subtilis Sfp PPTase activity | Potency, µM, inactives show largest response in the series, negative = inhibition, usual class: inhibitors | actives 3.5% (n = 310,000) | Q9F4F7 | AID 1490 | Biochemical Sfp PPTase activity, qHTS;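 further: the enzyme is Sfp with the accession as filed and its product quenches rhodamine fluorescence; 0% = enzyme reaction without inhibitor and -100% = no enzyme wells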
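Sfp 15 nM + cpd, 15 min RT; start w/ rhodamine-CoA 5 uM, BHQ-2-YbbR 12.5 uM (final); 50 mM Hepes pH 7.6, 10 mM MgCl2, 0.01% NP-40, 0.01% BSA; read 525/598 nm at 0 and 30 min.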
G9a inh = blocks human histone lysine methyltransferase G9a; Q96KQ7; G9a H3K9 monomethylation, AlphaScreen, 2 h; Potency, µM (series often up to 102 µM), for the others: at the top dose activity, negative = inhibition, actives largely listed as inhibitors; actives 8.8% (n = 350,000); further: on the % scale 0 is the no-effect control and ±100 the full control effect; nearly all actives have a fitted effect of over 75% in size
Target sequence (Q96KQ7 913-1193 limits assumed): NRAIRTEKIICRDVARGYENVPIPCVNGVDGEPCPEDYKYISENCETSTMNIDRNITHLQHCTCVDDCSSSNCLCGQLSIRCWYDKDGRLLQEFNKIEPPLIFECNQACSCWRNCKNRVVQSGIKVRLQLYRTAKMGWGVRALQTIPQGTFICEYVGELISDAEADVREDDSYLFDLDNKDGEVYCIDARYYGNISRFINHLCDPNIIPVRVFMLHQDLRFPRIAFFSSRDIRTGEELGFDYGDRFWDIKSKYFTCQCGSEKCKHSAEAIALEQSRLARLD
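Methyltransferase reactions run at room temperature for 2 h (20 nM enzyme, 500 nM biotin-H3K9 peptide, 20 uM SAM) after a 15 min compound preincubation; product detected by AlphaScreen beads and anti-H3K9me1 antibody.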
BAZ2B block = blocks human BAZ2B; Potency, µM (titrated, usually from 114 µM), for inactives: at the top dose activity change, negative = inhibition, actives largely listed as inhibitors; AlphaScreen BAZ2B-H3K14Ac peptide displacement; actives 4.4% (n = 360,000); Q9UIF8; further: on the % scale 0 is the no-effect control and ±100 the full control effect; nearly all actives have a fitted effect of over 60% in size
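Inhibition is scored as reduced AlphaScreen emission. The BAZ2B/b-H3(5-23)K14Ac complex (50 nM each) in PBS pH 7.4, 0.01% Tween-20 meets compound (up to 110 uM) for 30 min at RT before bead addition.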
JMJD2A Tudor = JMJD2A Tudor domain (human) inhibition | O75164 | AlphaScreen JMJD2A-Tudor / H3K4me3 peptide binding | Potency, µM (series often up to 114 µM), without a hit: at the highest dose activity change, negative = inhibition, actives largely listed as inhibitors | actives 4.4% (n = 390,000) | AID 504339; further: on the % scale 0 is the no-effect control and ±100 the full control effect; nearly all actives have a fitted effect of over 50% in size
* hit, by the source's call; ? = inconclusive; nt = no result given; [ ] = another dose, or the depositor's remark. The call rests on the fitted dose curve; in most records, active means well fitted curve in the direction sought with a large enough effect; inconclusive means small, poorly fitted or top-dose-only effect, or another doubt; inactive means no such curve, though single readings can be large; an effect the other way counts as inactive or inconclusive. Potency means the concentration at half of the fitted maximal effect.

SMILES | HP1b chromo inh | Sfp inh | G9a inh | BAZ2B block | JMJD2A Tudor
O=C1Nc2ccccc2C1=Nc1ccc2[nH]c3ccccc3c2c1 | ? | nt | nt | nt | 35µM*
CCOc1ccccc1/C=N/Nc1ccnc(=O)[nH]1 | 60% | -26% | 42%[2.33 µM] | 7% | -8%
CC1=CS/C(=C(/C#N)C(=O)NCc2ccco2)N1c1ccccc1 | 49% | 2% | -23% | 9% | -1%
C=C(C)C(=O)Nc1cccc(C2=NOC3(C2)C[C@H](C(N)=O)N(C(=O)CC#N)C3)c1 (stereo not given in full) | ? | -1% | ? | 40µM* | 25µM*
COc1ccc(OCC(=O)Nc2nnc(S(=O)(=O)N3CCCCCC3)s2)cc1 | 43% | 7% | -21%[59 µM] | -8% | -10%
Cc1cccc(C(=O)Oc2ccc(/C=N/O)cc2)c1 | 51% | -11% | 10µM* | -5% | -1%
CCOc1ccccc1NC(=S)N(CCCN1CCOCC1)Cc1cn(C)c2ccccc12 | -1% | -3% | ? | ? | ?
Cc1cc(C)c[n+](-c2nc3ccccc3nc2C(=C=[N-])C#N)c1 | 34% | 13% | 3% | -6% | -6%
Cc1nc(Nc2ccc(Cl)cc2Cl)sc1C(=O)Nc1ccccc1 | 17% | 8% | 21%[59 µM] | -4% | -10%
CCOC(=O)c1cnc2nc(NCc3ccc(OCC)cc3)[nH]n2c1=O | 31% | nt | ? | -14% | -6%
CCCN(C(=O)CSc1ncccn1)C1CCS(=O)(=O)C1 (stereo not given) | 30% | nt | nt | nt | -15%
N#C/C(=C(/O)CN1CCOCC1)c1nc(-c2ccccc2)cs1 | 13% | -21% | -20%[59 µM] | ? | ?
O=C(c1cccnc1)N1CCN(Cc2cccc(Br)c2)CC1 | 50µM* | 89µM* | 13µM* | 19% | 3.5µM*
O=C(/C=C/c1ccco1)Nc1ccc2nn(-c3ccccc3)nc2c1 | 9% | ? | ? | -35% | -19%
CCc1cccc(CC)c1NC(=O)C1SC(=Nc2ccccc2C)C(c2nc3ccccc3s2)=C1N (stereo not given) | 8% | 14% | ? | -13% | -28%
CC1CCN(CCCCOc2cccc(Br)c2)CC1 | ? | -43% | 8.9µM* | ? | 1.8µM*
Cc1ccc(C(=O)Nc2c(C)cc(-c3ccccc3)oc2=O)cc1 | 20% | -2% | 2% | -14% | -14%
CCCCN(CC)C(=O)Cc1cn(C)c2ccccc12 | 47% | 5% | 2% | 0% | -6%
CN(CC(=O)Nc1ccc(N2CCOCC2)cc1)C(=O)CSc1ccc(F)cc1 | -6% | nt | 13µM* | -8% | ?
Cc1ccc(NC(=O)c2cccs2)cc1 | 17% | 12% | -6%[12.7 µM] | -1% | 0%
c1ccc(N=Nc2ccc3cccccc2-3)cc1 | 4µM* | nt | nt | nt | 4µM*
CCCOc1ccc(C(=O)CCN2CCN(C(=O)OCC)CC2)cc1 | 19% | -26% | 10µM* | -27% | -23%
O=[N+]([O-])c1ccc(CSc2nnc(Cc3ccccc3)o2)cc1 | 14% | -1% | 45µM* | -33% | -29%
C/C=C(\C)C(=O)Nc1cccc(C2=NOC3(C2)C[C@@H](C(N)=O)N(C(=O)c2ccccc2C(=O)c2ccccc2)C3)c1 (stereo not given in full) | -3% | 0% | 18%[12.7 µM] | -30% | -31%
CCOC(=O)CSc1nnc(N)s1 | 18% | -2% | 18µM* | -4% | 56µM*
SMILES | HP1b chromo inh | Sfp inh | G9a inh | BAZ2B block | JMJD2A Tudor
COc1ccc(/C=N/n2c(C3CCCCC3)n[nH]c2=S)c(OC)c1 | -8% | -19% | 14µM* | ? | 40µM*
CC1(C)Cc2ccccc2C(NNC(=O)c2ccccn2)=N1 | 27% | 9% | 12%[59 µM] | 32µM* | 45µM*
COc1ccc(C(=O)CCC(=O)Nc2ccc(N3CCCCC3)cc2)cc1OC | ? | 1% | 45µM* | 35µM* | ?
O=C(CSc1nc2ccccc2nc1N1CCOCC1)Nc1ccccc1F | 109% | -1% | nt | 33% | 20%
Clc1ccccc1-c1nn2c(-c3cc(-c4ccccc4)n[nH]3)nnc2s1 | 20%[57 µM] | nt | nt | nt | -11%[57.1 µM]
COC(=O)C1=C(C)N(CCCC(=O)O)C(=O)NC1c1cc2c(cc1[N+](=O)[O-])OCO2 (stereo not given) | -10% | 32µM* | 7.9µM* | ? | 35µM*
CCOc1ccccc1/C=N/NC(=O)c1cccc(S(=O)(=O)N(CC)CC)c1 | 19% | 17% | 2% | -16% | -10%
COC(=O)c1c(Cl)c2n3ccccc3c(C)c(-c3ccccc3)c-2c1C(=O)OC | ? | -28% | 8.9µM* | ? | ?
O=C1CC(c2ccco2)CC(O)=C1C=Nc1ccc(Br)cc1 (stereo not given) | 9% | 56µM* | 14µM* | -38% | -14%
Cc1cc(C(C)(C)C)ccc1OCCN(C)C | ? | -24% | 8.9µM* | 28µM* | 7.9µM*
c1cnc2ccc3ncccc3c2c1 | 54% | 11% | ? | -17% | -7%[11.4 µM]
COC(=O)c1nnc(-c2ccccc2)c(-c2ccccc2)n1 | 5% | -16% | 32µM* | -1% | -19%
CCN(CC)CCN1C(=O)C(=O)/C(=C(/O)c2cccc(OC)c2)C1c1ccccn1 (stereo not given) | 8% | ? | ? | ? | ?
O=C(CSC(=S)N1CCCC1)N1CCN(S(=O)(=O)c2cccc([N+](=O)[O-])c2)CC1 | 1% | 50µM* | 40µM* | -14% | -19%
CN(C)c1ccc(C=NCC2COc3ccccc3O2)cc1 (stereo not given) | 26% | 19% | -1% | -13% | -8%
COc1ccc(CNC(=O)c2ccc(Br)o2)cc1 | 42% | -16% | 20µM* | 1% | 0%
O=[N+]([O-])c1ccccc1S(=O)(=O)N1CCN(Cc2cc3c(cc2O)OCO3)CC1 | -5% | 3% | 2.5µM* | nt | ?
Cc1ccc(Cl)cc1NC(=O)N1CCC2(CC1)Oc1ccccc1C(=O)N2Cc1ccccc1F | 59% | nt | 0%[59 µM] | 0% | -3%
Cc1ccc2cc(CN(Cc3ccc(F)cc3)Cc3nnnn3C3CCCC3)c(=O)[nH]c2c1 | 14% | 22µM* | 14µM* | 3% | -31%
O=C(C[n+]1cc(Br)cc2ccccc21)c1ccccc1 | 8% | -7% | 45µM* | ? | ?
COc1cc(OC)c2c(-c3ccccc3)cc(=O)oc2c1C(CC(=O)N1CCN(c2ccccc2)CC1)c1ccc2c(c1)OCO2 (stereo not given) | nt | 1% | -49%[59 µM] | ? | nt
N#CC1=C(N)Nc2ncnn2C1c1ccc(F)cc1 (stereo not given) | 40% | 5% | 40µM* | 14% | -4%
COC(=O)c1c(N)sc(C(=O)NCCc2ccccc2)c1C | 14% | -73% | ? | -35% | -10%
COc1ccc2nc(NC(=O)c3ccc(-c4cccc([N+](=O)[O-])c4)o3)sc2c1 | nt | 13% | ? | 79µM* | nt
O=C(NC(=S)N1CCCC1)c1ccc(Cl)cc1 | 34% | 9% | 31% | -3% | -13%
O=[N+]([O-])c1ccc(NC2CCCC2)cc1 | -1% | 4% | -6%[59 µM] | -29% | -36%
O=C(O)c1ccc(Nc2ncnc3ccccc23)cc1 | 13% | -4% | 11% | -5% | -28%
